Screens from PubChem BioAssay.
APP 5UTR inh – APP translation inhibition. SH-SY5Y APP 5'UTR-luciferase reporter, luminescence. inhibition, % at 2 µM. 190,000 tested, 0.82% active;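 active = inhibition above a set limit, derived from the sample mean plus 3 SD, cut at about 45% in these data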
KLF5 inh – inhibitors of KLF5 expression; 290,000 tested, 0.23% active; inhibition, % at 5 µM; DLD-1 KLF5 promoter-luciferase reporter, luminescence;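 active = inhibition above a per-plate limit of that plate's mean compound inhibition plus 3 SD, cut at about 60% in these data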;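 also: 0% = DMSO wells and 100% = LY294002 at 200 µM; higher means less KLF5 promoter-driven luciferase light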
aSyn UTR inh – 5' untranslated region of α-synuclein, MLPCN primary screen; alpha-synuclein 5'UTR reporter, inhibitor activity; inhibition, % (tested at 7.5 µM); 300,000 tested, 0.82% active; AID 1813; in the data active = inhibition above about 60%;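 also: H4 neuroglioblastoma cells stably carrying SNCA 5'UTR luciferase fusion; 0% = DMSO wells and 100% = positive control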
IEC-6 cytotox – counter-screen for KLF5 inhibitors: cytotoxicity in IEC-6 cells; IEC-6 cytotoxicity, luminescence viability; inhibition, % at 5 µM; 290,000 tested, 0.78% active; AID 1825; in the data active = inhibition above about 22%;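 also: 0% = plate median of test compound wells and 100% = cytotoxic reference compound wells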
Ba/F3 V617F tox – lowers viability of Ba/F3 cells expressing EpoR and JAK2V617F | ATP luminescence | inhibition, % at 5.6 µM | 220,000 tested, 1.1% active | AID 1446;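 active = inhibition above the campaign mean plus 3 SD over all tested compounds, cut at about 24% in these data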;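 also: cytokine-independent growth of Ba/F3 cells driven by EpoR plus mutant JAK2; 0% = DMSO-treated cells and 100% = JAK inhibitor I control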
BaF3 tox – counter-screen for JAK2V617F inhibitors: parental Ba/F3 viability inhibitors | inhibition, % at 5.6 µM | 220,000 tested, 1.1% active | AID 1486 | CellTiter-Glo ATP luminescence;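 active = inhibition above a per-campaign cutoff, the mean inhibition of all tested compounds plus 3 SD, cut at about 27% in these data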;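 also: 0% = DMSO wells and 100% = JAK Inhibitor I control wells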
BaF3 parental 2 – parental Ba/F3 viability inhibition for JAK2V617F counter-screen. 580 tested, 31% active. CellTiter-Glo luminescence; cells kept alive by added IL-3. shares compounds with Ba/F3 V617F tox. AID 1520. inhibition, % at 5.6 µM;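 active = cell growth inhibition above the hit limit set in the earlier mutant JAK2 cell screen, cut at about 27% in these data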;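 also: plate controls were DMSO-treated cells for no effect and JAK Inhibitor I control wells for full effect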
JAK2V617F confrm – Ba/F3 EpoR-JAK2V617F viability loss, confirmation. shares compounds with Ba/F3 V617F tox. CellTiter-Glo luminescence. inhibition, % at 5.6 µM. 580 tested, 66% active;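 active = mean inhibition above the hit cutoff derived in the earlier primary screen, cut at about 25% in these data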;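 also: 0% = DMSO-treated cells and 100% = JAK inhibitor I control wells; higher means lower luminescence from reduced cell ATP and viability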
* marks the source's active call; other numbers are inactive results; · = not tested or not shown. The list is not random: actives were taken first. Their share in the collection is about 2.2%.

SMILES	APP 5UTR inh	KLF5 inh	aSyn UTR inh	IEC-6 cytotox	Ba/F3 V617F tox	BaF3 tox	BaF3 parental 2	JAK2V617F confrm
COc1ccc(-c2nc(CSCC(=O)NCCCN3CCCC3=O)c(C)o2)cc1OC	·	-1	5	1	·	·	·	·
CC1CCN(S(=O)(=O)c2ccc(NC(=O)c3ccncc3)cc2)CC1	·	-37	-1	3	·	·	·	·
Cn1cnc([N+](=O)[O-])c1Sc1nc2ccccc2[nH]1	·	-6	38	10	34*	10	5	44*
C=CCN(C(=O)CCc1ccccc1OC)c1nc(-c2ccc(S(C)(=O)=O)cc2)cs1	·	7	71*	-1	·	·	·	·
CCCCn1c(=O)c(CCC(=O)OCC(=O)NC(=O)NCCOC)nc2ccccc21	-21	7	14	-2	4	4	·	·
COc1ccc(Nc2oc(COc3ccccc3F)nc2C#N)cc1	-1	-20	38	4	-1	3	·	·
Cc1cc(C)nc(N/N=C2/CCCC/C2=C\c2ccccc2)n1	-11	-25	15	4	-7	-2	·	·
O=[N+]([O-])c1cccc(-c2nnc(C3CC3)o2)c1	·	-23	-5	-4	-6	35*	·	·
NC(=O)c1ccccc1NC(=O)CCc1ccccc1	-4	-63	-113	-4	-5	0	·	·
CC(C)C1C(C#N)=C(N)Oc2n[nH]c(-c3ccc4ccccc4c3)c21 (configuration not stated)	55*	37	-1	12	33*	10	26	68*
O=S(=O)(CCSc1nc2ccccc2o1)c1nc2ccccc2s1	13	13	-28	0	83*	26	29*	99*
CN(C)CCCN(C(=O)CCOc1ccccc1)c1nc2c(F)cccc2s1	34	-2	13	-1	25*	3	4	30*
COc1cccc(C2(O)CCN(C(=O)c3cccs3)CC2)c1	6	-26	20	-4	55*	0	-1	-2
C#CCSc1nsc(SCC#C)c1C#N	7	-45	-32	-1	45*	6	-4	72*
CCCOc1ccc(C(=O)C(CN2CCCC2)c2ccccc2)cc1 (configuration not stated)	92*	-30	-47	6	65*	6	52*	99*
COc1ccc(NC(=O)CCC(=O)N2CCOCC2)c([N+](=O)[O-])c1	·	-3	-12	11	·	·	·	·
Cc1ccc(O)c(NC(=O)C2CCCCC2)c1	·	-23	-27	0	25*	20	18	50*
CCNC(=O)C(=O)NCC(c1ccc2c(c1)OCO2)N1CCOCC1 (configuration not stated)	·	-13	4	1	·	·	·	·
Cc1ccc(NC(=S)N(CCCN2CCOCC2)Cc2ccco2)cc1	-9	0	6	-1	-3	2	·	·
CCCCn1c(=N)n(CC(O)COc2ccc(C)cc2)c2ccccc21 (configuration not stated)	11	-2	1	7	65*	16	5	48*
CCc1nnc(N/N=C/c2c(F)cccc2Cl)n1N	·	-17	-1	1	·	·	·	·
O=C(NNC(=O)c1cccnc1SCc1cccc([N+](=O)[O-])c1)c1ccc(F)cc1	20	8	-1	-11	0	7	·	·
CCCCCCCCCCOC(=O)Cn1c(COc2ccccc2)[n+](C)c2ccccc21	·	-7	7	5	·	·	·	·
Cc1ccc(/C=[N+](\[O-])c2ccc(N(C)C)cc2)c2nsnc12	61*	-51	2	5	47*	5	-1	-3
Cc1ccc(NC(=S)N2CCN(C3CCCCC3)CC2)cc1	-6	-13	-20	-7	61*	7	24	40*
SMILES	APP 5UTR inh	KLF5 inh	aSyn UTR inh	IEC-6 cytotox	Ba/F3 V617F tox	BaF3 tox	BaF3 parental 2	JAK2V617F confrm
CS(=O)(=O)c1ccc(C(=O)OC2CCOC2=O)cc1[N+](=O)[O-] (configuration not stated)	·	-9	-10	-1	·	·	·	·
O=C(O)CC(NC(=O)Nc1ccccc1)c1ccc(OC2CCCC2)cc1 (configuration not stated)	2	-4	-8	3	33*	4	-4	-6
C/C(=N\S(=O)(=O)c1ccc(C)cc1)N1CCN(S(=O)(=O)c2ccccc2)C1	-8	-22	4	0	0	-1	·	·
CCOC(=O)C1=C(C)N(CCCC(=O)O)C(=O)NC1c1ccccc1OS(=O)(=O)c1ccccc1[N+](=O)[O-] (configuration not stated)	·	·	-32	·	·	·	·	·
CC(C)(C)SCCNS(=O)(=O)c1ccccc1	21	-2	11	0	99*	-2	-5	-12
O=C(Nc1ccccn1)c1cc2ccccc2o1	-86	-34	42	6	0	7	·	·
COc1ccccc1C(=O)N1CCN(CCNC(=O)C(=O)Nc2ccc(Br)c(C)c2)CC1	·	-2	-89	-3	·	·	·	·
CC(=O)c1sc(NC(=O)CCN2C(=O)c3ccccc3C2=O)nc1C	·	-25	-29	-12	·	·	·	·
CN(C)c1ccc(C(CNS(=O)(=O)c2ccc3ccccc3c2)N2CCOCC2)cc1 (configuration not stated)	·	·	-4	·	·	·	·	·
Cc1cccc(OCC(=O)Nc2cc(C)ccc2O)c1	1	-40	-37	8	37*	6	5	67*
O=C(Nc1nc(-c2ccc(Cl)cc2Cl)cs1)C1CCCO1 (configuration not stated)	1	-26	-27	-1	28*	0	-1	2
Cc1ccc(NC(=O)C(C)c2ccc(-c3ccccc3)c(F)c2)cc1 (configuration not stated)	-10	-33	21	-1	-5	6	·	·
CSc1ccc(/C=C(/NC(=O)c2ccc(C)cc2)C(=O)Nc2cccc(C)c2)cc1	-20	-20	22	-1	2	3	·	·
COc1cccc(NC(=O)Nc2ccc(C(C)(C)C)cc2)c1	-120	-114	-1	10	0	2	·	·
O=C(CSc1nc2ncc(Cl)cc2[nH]1)c1ccc2c(c1)OCO2	·	-7	-34	19	88*	-3	-5	-10
COc1cccc2c1OCC(C(=O)O)C2 (configuration not stated)	1	-15	16	-5	-1	8	·	·
CSc1ccc(Cl)c(C(=O)Nc2ccc(Cl)cn2)c1	24	-5	31	3	3	3	·	·
Oc1ccc(Cl)cc1CNc1ccc(Br)cn1	-59	-162	-142	-1	27*	13	6	31*
COc1ccc(OC)c(/C=N\NC(=O)c2ccc(-c3ccccc3)cc2)c1	·	-18	·	5	·	·	·	·
